# Like-named read-outs stand apart in the source and are kept apart here.
# Assays:
# FGR = settings: concentration: 1 μM, replicates: in singlicate; n = 1
# FLT1 = settings: concentration: 1 μM, replicates: in singlicate; n = 1
# FLT3-autoinhibited = settings: concentration: 1 μM, replicates: in singlicate; n = 1
# FLT3 = settings: concentration: 1 μM, replicates: in singlicate; n = 1
# FLT4 = settings: concentration: 1 μM, replicates: in singlicate; n = 1
# FRK = settings: concentration: 1 μM, replicates: in singlicate; n = 1
# FYN = settings: concentration: 1 μM, replicates: in singlicate; n = 1
# GAK = settings: concentration: 1 μM, replicates: in singlicate; n = 1
# GCN2(Kin.Dom.2,S808G) = tested on: T1, GCN2(Kin.Dom.2,S808G); settings: concentration: 1 μM, replicates: in singlicate; n = 1
# T1 construct: gene EIF2AK4
# GRK1 = settings: concentration: 1 μM, replicates: in singlicate; n = 1
# GRK2 = tested on: T2, GRK2; settings: concentration: 1 μM, replicates: in singlicate; n = 1
# T2 construct: gene ADRBK1
# GRK3 = tested on: T3, GRK3; settings: concentration: 1 μM, replicates: in singlicate; n = 1
# T3 construct: gene ADRBK2
# GRK4 = settings: concentration: 1 μM, replicates: in singlicate; n = 1
# GRK7 = settings: concentration: 1 μM, replicates: in singlicate; n = 1
# GSK3A = settings: concentration: 1 μM, replicates: in singlicate; n = 1
# GSK3B = settings: n = 1
# HASPIN = tested on: T4, HASPIN; settings: concentration: 1 μM, replicates: in singlicate; n = 1
# T4 construct: gene GSG2
# HCK = settings: concentration: 1 μM, replicates: in singlicate; n = 1
# HIPK1 = settings: concentration: 1 μM, replicates: in singlicate; n = 1
# HIPK2 = settings: concentration: 1 μM, replicates: in singlicate; n = 1
# [1] = concentration: 1 μM, replicates: in singlicate
# 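Further: KINOMEscan kinase panel screen.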
compound,measurement,setting,value
Nc1nc(-c2ccccc2F)c(-c2ccnc3ccccc23)s1 [GW560459],%Inh,FGR,7%
same,%Inh,FLT1,30%
same,%Inh,FLT3-autoinhibited,0%
same,%Inh,FLT3,25%
same,%Inh,FLT4,0%
same,%Inh,FRK,0%
same,%Inh,FYN,39%
same,%Inh,GAK,79%
same,%Inh,"GCN2(Kin.Dom.2,S808G)",6%
same,%Inh,GRK1,0%
same,%Inh,GRK2,0%
same,%Inh,GRK3,50%
same,%Inh,GRK4,0%
same,%Inh,GRK7,0%
same,%Inh,GSK3A,3%
same,%Inh,GSK3B; [1],0%
same,%Inh,HASPIN,25%
same,%Inh,HCK,0%
same,%Inh,HIPK1,0%
same,%Inh,HIPK2,0%
CCC(=O)c1c(-c2ccccc2)c2cc(Cl)ccc2c(=O)n1Cc1ccc(C(=O)O)cc1,%Inh,FGR,0%
same,%Inh,FLT1,0%
same,%Inh,FLT3-autoinhibited,4%
same,%Inh,FLT3,0%
same,%Inh,FLT4,0%
same,%Inh,FRK,0%
same,%Inh,FYN,0%
same,%Inh,GAK,0%
same,%Inh,"GCN2(Kin.Dom.2,S808G)",12%
same,%Inh,GRK1,0%
same,%Inh,GRK2,0%
same,%Inh,GRK3,0%
same,%Inh,GRK4,16%
same,%Inh,GRK7,0%
same,%Inh,GSK3A,3%
same,%Inh,GSK3B; [1],0%
same,%Inh,HASPIN,42%
same,%Inh,HCK,0%
same,%Inh,HIPK1,10%
same,%Inh,HIPK2,0%
COc1cccc(C2=C(Nc3cccc(C(=O)O)c3)C(=O)NC2=O)c1 [SB-390770],%Inh,FGR,14%
same,%Inh,FLT1,13%
same,%Inh,FLT3-autoinhibited,5%
same,%Inh,FLT3,0%
same,%Inh,FLT4,25%
same,%Inh,FRK,2%
same,%Inh,FYN,29%
same,%Inh,GAK,21%
same,%Inh,"GCN2(Kin.Dom.2,S808G)",0%
same,%Inh,GRK1,14%
same,%Inh,GRK2,0%
same,%Inh,GRK3,22%
same,%Inh,GRK4,0%
same,%Inh,GRK7,0%
same,%Inh,GSK3A,51%
same,%Inh,GSK3B; 1 µM,31%
same,%Inh,HASPIN,10%
same,%Inh,HCK,0%
same,%Inh,HIPK1,0%
same,%Inh,HIPK2,0%
COc1ccc(-c2cc3c(C)nc(N)nc3n([C@H]3CC[C@H](OCCO)CC3)c2=O)cn1,%Inh,FGR,14%
same,%Inh,FLT1,11%
same,%Inh,FLT3-autoinhibited,0%
same,%Inh,FLT3,0%
same,%Inh,FLT4,0%
same,%Inh,FRK,0%
same,%Inh,FYN,0%
same,%Inh,GAK,0%
same,%Inh,"GCN2(Kin.Dom.2,S808G)",0%
same,%Inh,GRK1,0%
same,%Inh,GRK2,17%
same,%Inh,GRK3,0%
same,%Inh,GRK4,1%
same,%Inh,GRK7,1%
same,%Inh,GSK3A,0%
same,%Inh,GSK3B; [1],1%
same,%Inh,HASPIN,33%
same,%Inh,HCK,13%
same,%Inh,HIPK1,17%
same,%Inh,HIPK2,0%
O=C(Nc1ccc2c(c1)OCO2)NC1CCN(c2ccnc(NCc3ccc(F)cc3)n2)CC1 [GSK1379859],%Inh,FGR,9%
same,%Inh,FLT1,15%
same,%Inh,FLT3-autoinhibited,0%
same,%Inh,FLT3,0%
same,%Inh,FLT4,9%
same,%Inh,FRK,0%
same,%Inh,FYN,31%
same,%Inh,GAK,4%
same,%Inh,"GCN2(Kin.Dom.2,S808G)",1%
same,%Inh,GRK1,0%
same,%Inh,GRK2,0%
same,%Inh,GRK3,0%
same,%Inh,GRK4,0%
same,%Inh,GRK7,0%
same,%Inh,GSK3A,2%
same,%Inh,GSK3B; [1],8%
same,%Inh,HASPIN,0%
same,%Inh,HCK,0%
same,%Inh,HIPK1,0%
same,%Inh,HIPK2,0%
CCS(=O)(=O)c1ccc(OC)c(Nc2ncc(-c3ccc(F)cc3)o2)c1.Cl [GW591947],%Inh,FGR,0%
same,%Inh,FLT1,26%
same,%Inh,FLT3-autoinhibited,0%
same,%Inh,FLT3,0%
same,%Inh,FLT4,6%
same,%Inh,FRK,0%
same,%Inh,FYN,9%
same,%Inh,GAK,0%
same,%Inh,"GCN2(Kin.Dom.2,S808G)",16%
same,%Inh,GRK1,0%
same,%Inh,GRK2,0%
same,%Inh,GRK3,0%
same,%Inh,GRK4,0%
same,%Inh,GRK7,0%
same,%Inh,GSK3A,8%
same,%Inh,GSK3B; [1],0%
same,%Inh,HASPIN,0%
same,%Inh,HCK,0%
same,%Inh,HIPK1,33%
same,%Inh,HIPK2,0%
CCC(=O)c1c(-c2ccccc2)c2cc(Cl)ccc2c(=O)n1Cc1cc(C(=O)NC2CC2)n(C)n1,%Inh,FGR,20%
same,%Inh,FLT1,0%
same,%Inh,FLT3-autoinhibited,0%
same,%Inh,FLT3,0%
same,%Inh,FLT4,1%
same,%Inh,FRK,8%
same,%Inh,FYN,0%
same,%Inh,GAK,1%
same,%Inh,"GCN2(Kin.Dom.2,S808G)",0%
same,%Inh,GRK1,0%
same,%Inh,GRK2,0%
same,%Inh,GRK3,23%
same,%Inh,GRK4,0%
same,%Inh,GRK7,12%
same,%Inh,GSK3A,0%
same,%Inh,GSK3B; [1],13%
same,%Inh,HASPIN,25%
same,%Inh,HCK,22%
same,%Inh,HIPK1,0%
same,%Inh,HIPK2,8%
Cc1cc(Nc2nc(-c3cccc(C)n3)nc3ccccc23)ccn1 [GW872411],%Inh,FGR,0%
same,%Inh,FLT1,0%
same,%Inh,FLT3-autoinhibited,0%
same,%Inh,FLT3,7%
same,%Inh,FLT4,0%
same,%Inh,FRK,0%
same,%Inh,FYN,0%
same,%Inh,GAK,0%
same,%Inh,"GCN2(Kin.Dom.2,S808G)",0%
same,%Inh,GRK1,13%
same,%Inh,GRK2,0%
same,%Inh,GRK3,0%
same,%Inh,GRK4,35%
same,%Inh,GRK7,0%
same,%Inh,GSK3A,0%
same,%Inh,GSK3B; [1],0%
same,%Inh,HASPIN,0%
same,%Inh,HCK,7%
same,%Inh,HIPK1,0%
same,%Inh,HIPK2,0%

# From PMC5540273 (PLoS ONE, 2017)
